# Reference: PubChem BioAssay (NCATS)
# Inconclusive results are not listed. The list shows a part of the results. A call without a number means that no potency is given here. Active and inactive are the calls of the source. Unless noted, the call rests on the fitted dose curve; in most records, active means well fitted curve in the direction sought with a large enough effect; inconclusive means small, poorly fitted or top-dose-only effect, or another doubt; inactive means no such curve, though single readings can be large; an effect the other way counts as inactive or inconclusive.
# Tests used:
# [1] = target: Glucocorticoid receptor (Homo sapiens) (UniProt P04150); experiment: GR-EFC Redistribution (AID 451; calls by dose curve; further: potency means the concentration at half of the fitted maximal effect); settings: CHO-K1 GR-EFC translocation, beta-gal luminescence, 2 h
# Sequence of Glucocorticoid receptor (Homo sapiens) (P04150 whole entry, looked up, the tested form may be a part): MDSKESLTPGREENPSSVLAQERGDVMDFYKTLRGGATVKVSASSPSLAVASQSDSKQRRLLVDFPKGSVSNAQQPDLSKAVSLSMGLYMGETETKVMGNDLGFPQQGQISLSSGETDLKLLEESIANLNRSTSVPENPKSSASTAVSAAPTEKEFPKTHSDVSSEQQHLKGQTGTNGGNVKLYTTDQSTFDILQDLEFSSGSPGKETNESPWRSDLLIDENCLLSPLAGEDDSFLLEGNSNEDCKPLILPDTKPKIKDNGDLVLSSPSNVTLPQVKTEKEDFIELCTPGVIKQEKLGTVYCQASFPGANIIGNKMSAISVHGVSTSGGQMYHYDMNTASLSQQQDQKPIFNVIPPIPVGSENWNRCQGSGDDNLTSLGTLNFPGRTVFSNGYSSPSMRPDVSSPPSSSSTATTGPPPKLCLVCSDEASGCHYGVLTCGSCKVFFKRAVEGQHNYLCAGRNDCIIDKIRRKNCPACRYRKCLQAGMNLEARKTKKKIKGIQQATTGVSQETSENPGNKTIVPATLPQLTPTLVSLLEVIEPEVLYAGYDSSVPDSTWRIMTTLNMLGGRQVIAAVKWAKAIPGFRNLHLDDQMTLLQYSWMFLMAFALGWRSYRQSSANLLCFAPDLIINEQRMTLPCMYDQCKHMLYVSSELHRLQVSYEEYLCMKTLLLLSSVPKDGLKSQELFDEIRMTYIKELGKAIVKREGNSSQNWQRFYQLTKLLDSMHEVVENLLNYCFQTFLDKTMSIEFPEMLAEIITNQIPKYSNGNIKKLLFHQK
# Procedure, shortened: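 Translocation of GR-ED fusion to nuclear EA restores b-gal, read by luminescence after 1 h room-temperature detection. Engineered CHO-K1 biosensor cells, 1,000/well, exposed 2 h at 37 C to titrations up to 46 uM final.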
# [2] = target: Mitogen-activated protein kinase 10 (Mus musculus) (UniProt Q61831); experiment: JNK3 AlphaScreen Assay (AID 530; active means well fitted curve in either direction with a large enough effect, not every such curve was filed as active;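 further: kinase came from lysate of stimulated human HepG2 cells; signal reports phosphorylation of biotinylated GST-cJun 1-79 at Ser73 with 10 µM ATP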); settings: JNK3 lysate, c-Jun phosphorylation; series mostly up to 57.1 µM
# Procedure, shortened: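 Compound titrations were preincubated 15 minutes at room temperature with substrate, antibody and pre-activated JNK3-containing HepG2 lysate. Reactions were started with 10 uM ATP and stopped with EDTA-containing bead buffer for AlphaScreen detection.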
# [3] = target: 3',5'-cyclic-AMP phosphodiesterase 4B (Homo sapiens) (UniProt Q07343); experiment: qHTS Assay for Inhibitors of PDE-IV (AID 607; active means well fitted activation curve with a large enough effect in the main read-out, with a control signal flat, not every such curve was filed as active); settings: HEK293 ACTOne CNG channel cells, membrane potential fluorescence; series mostly up to 22.9 µM
# Sequence of 3',5'-cyclic-AMP phosphodiesterase 4B (Homo sapiens) (Q07343 whole entry, looked up): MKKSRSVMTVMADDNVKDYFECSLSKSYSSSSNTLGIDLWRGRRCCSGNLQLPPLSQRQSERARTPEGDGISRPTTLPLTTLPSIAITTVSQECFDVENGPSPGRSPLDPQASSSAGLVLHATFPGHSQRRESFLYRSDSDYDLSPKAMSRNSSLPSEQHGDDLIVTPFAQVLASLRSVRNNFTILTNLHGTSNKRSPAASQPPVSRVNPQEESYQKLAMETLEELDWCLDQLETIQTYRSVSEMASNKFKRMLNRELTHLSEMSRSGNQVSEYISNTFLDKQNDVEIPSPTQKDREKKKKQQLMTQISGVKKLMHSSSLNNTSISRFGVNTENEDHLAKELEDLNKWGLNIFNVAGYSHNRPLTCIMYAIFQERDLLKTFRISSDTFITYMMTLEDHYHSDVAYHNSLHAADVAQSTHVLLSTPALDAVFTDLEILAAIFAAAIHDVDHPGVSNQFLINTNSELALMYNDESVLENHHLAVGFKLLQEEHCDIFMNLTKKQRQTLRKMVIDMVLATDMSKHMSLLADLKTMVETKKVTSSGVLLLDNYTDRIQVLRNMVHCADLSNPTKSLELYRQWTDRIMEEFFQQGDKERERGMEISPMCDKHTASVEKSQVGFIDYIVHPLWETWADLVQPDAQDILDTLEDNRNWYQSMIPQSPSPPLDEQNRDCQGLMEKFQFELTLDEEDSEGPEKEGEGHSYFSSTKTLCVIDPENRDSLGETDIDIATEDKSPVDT
# Procedure, shortened: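 Live HEK293 cells with a modified cyclic nucleotide-gated (CNG) channel report intracellular cAMP via membrane-potential dye fluorescence (ex 535/em 590 nm). Endogenous PDE-IV was targeted. Compounds were tested at up to 22.9 uM final; RO 20-1724 100 uM served as control.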
# [4] = target: Tumor susceptibility gene 101 protein (Homo sapiens) (UniProt Q99816); experiment: qHTS Assay for Iinhibitors of HIV-1 Budding by Blocking the Interaction of PTAP/TSG101: Hit Validation (AID 651600); settings: PTAP peptide/TSG101 UEV interaction, biochemical assay; series mostly up to 57.5 µM; further: potency means the concentration at half of the fitted maximal effect; nearly all actives have a fitted effect of over 70% in size
# Sequence of Tumor susceptibility gene 101 protein (Homo sapiens) (Q99816 whole entry, looked up, the tested form may be a part): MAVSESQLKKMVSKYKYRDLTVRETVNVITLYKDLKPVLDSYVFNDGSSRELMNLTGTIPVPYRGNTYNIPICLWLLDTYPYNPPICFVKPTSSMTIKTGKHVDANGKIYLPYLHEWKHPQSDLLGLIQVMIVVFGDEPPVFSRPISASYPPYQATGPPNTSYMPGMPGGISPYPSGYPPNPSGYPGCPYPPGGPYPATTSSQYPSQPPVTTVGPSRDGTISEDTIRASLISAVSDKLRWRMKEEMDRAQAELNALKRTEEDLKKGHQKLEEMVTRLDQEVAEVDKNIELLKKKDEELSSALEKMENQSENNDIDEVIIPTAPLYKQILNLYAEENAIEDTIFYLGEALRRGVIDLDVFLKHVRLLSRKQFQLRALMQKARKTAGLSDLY
# Procedure, shortened: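 FITC-PTAP peptide (50 nM final) binding to Tsg101 binding domain (10 uM final) was measured by polarization after 20 min at r.t. with compounds, in 10 mM HEPES pH 7.5 buffer with 0.15 M NaCl and 0.01% Tween 20.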
# [5] = qHTS Assay for Identification of Small Molecule Agonists for Hypoxia Response Element Signaling Pathway (AID 914; active means well fitted activation curve with a large enough effect in the signal ratio, with a control signal flat, not every such curve was filed as active; the % refers to the signal ratio); settings: ME-180 (cervical carcinoma) HRE-bla reporter, beta-lactamase ratio, CoCl2, 17 h; activation: stronger effect = higher value
# Procedure, shortened: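 Compounds in a titration series were added to ME-180 reporter cells alongside an EC50 level of CoCl2. After 17 hours, beta-lactamase activity was read as the 460nm/530nm emission ratio of CCF4, giving AC50 values.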
# [6] = Counterscreen for APE1 Inhibitors: Fluorescent Dye Displacement Assay (AID 2564); settings: DNA fluorescent dye displacement counterscreen, fluorescence; series mostly up to 28.5 µM;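 further: loss of thiazole orange fluorescence as the dye is displaced from duplex DNA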
# Procedure, shortened: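 ThO 250 nM + dsDNA 50 nM (THF abasic site, 5'-TAMRA), Tris-HCl pH7.5/50mM NaCl/2 mM MgCl2/0.01% Tween-20; compounds pin-transferred; ex 480/em 540 nm endpoint. Neutral = no compound; no-DNA ThO wells = negative control.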
# [7] = target: Endonuclease 4 (Escherichia coli (strain K12)) (UniProt P0A6C1); experiment: Counterscreen for APE1 Inhibitors: qHTS Assay for Inhibitors of Endonuclease IV (AID 2565); settings: E. coli Endo IV, fluorogenic AP-site DNA cleavage; series mostly up to 27.1 µM
# Procedure, shortened: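 qHTS concentration-response format; LOPAC1280 tested under APE1-screen conditions. 2 nM enzyme, 15 min compound preincubation at RT, then 50 nM TAMRA/BHQ-2 abasic substrate; kinetic fluorescence read, three reads at 60 s intervals.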
# [8] = target: DNA repair nuclease/redox regulator APEX1 (Homo sapiens) (UniProt P27695); experiment: Confirmation qHTS Assay for Inhibitors of the Human Apurinic/apyrimidinic Endonuclease 1 (APE1) (AID 2572); settings: purified APE1, fluorogenic abasic-site DNA cleavage; further: potency means the concentration at half of the fitted maximal effect; nearly all actives have a fitted effect of over 30% in size
# Sequence of DNA repair nuclease/redox regulator APEX1 (Homo sapiens) (P27695 whole entry, looked up): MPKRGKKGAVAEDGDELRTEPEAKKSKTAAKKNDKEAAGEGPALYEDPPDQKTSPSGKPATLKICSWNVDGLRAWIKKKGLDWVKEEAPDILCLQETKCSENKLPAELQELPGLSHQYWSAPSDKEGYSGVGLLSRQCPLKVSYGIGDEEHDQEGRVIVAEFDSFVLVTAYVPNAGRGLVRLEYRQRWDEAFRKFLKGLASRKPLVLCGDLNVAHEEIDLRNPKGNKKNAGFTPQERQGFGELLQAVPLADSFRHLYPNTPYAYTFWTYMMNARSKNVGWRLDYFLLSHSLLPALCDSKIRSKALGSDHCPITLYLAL
# Procedure, shortened: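 Enzyme and test compound were incubated for 15 min at room temperature, after which a 50 nM (final) double-stranded abasic-site substrate bearing 5'-TAMRA and 3'-BHQ-2 was added. Incision was followed as fluorescence increase over three reads.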
# [9] = target: DNA repair nuclease/redox regulator APEX1 (Homo sapiens) (UniProt P27695); experiment: qHTS FP-Based Assay for Inhibitors of the Human Apurinic/apyrimidinic Endonuclease 1 (APE1) (AID 2573); settings: APE1 binding to TAMRA-labelled double-stranded DNA, fluorescence polarization displacement; series mostly up to 28.5 µM
# From the text: The apurinic/apyrimidinic endonuclease APE1 is the primary mammalian enzyme responsible for the removal of abasic (or AP) sites in DNA and functions centrally in the base excision DNA repair (BER) pathway. […] Thus, targeting APE1 could improve the efficacy of current treatment paradigms by promoting selective sensitization or protection of diseased and normal cells, respectively.
# In order to gain insight into the mode of action of confirmed APE1 inhibitors, we implemented a miniaturized fluorescence polarization assay designed to report on compounds which competitively displace ds-DNA substrate. The fluorescence polarization assay has been implemented in 384- and 1536-well format for binding of TAMRA-labeled double-stranded DNA probe not containing a quencher. The binding of protein to DNA is inhibited by ATA, a general inhibitor of APE1 activity.
# See also related primary fluorogenic assay (AID 2517). […]
# Three uL of enzyme were dispensed to 1536-well Greiner black solid bottom plates. […] The plates were immediately transferred into ViewLux High-throughput CCD imager (Perkin-Elmer) in order to measure the reaction progress in kinetic mode (three reads every 60 seconds) using 525 nm excitation and 598 nm emission fluorescence protocol. The fluorescence intensity difference between the third and the first time points was used to compute reaction progress.
# [10] = qHTS Assay for Inhibitors of Fructose-1,6-bisphosphate Aldolase from Giardia Lamblia: Mammalian cellular toxicity (AID 2786); settings: mammalian cell viability counter-screen; series mostly up to 57.5 µM;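 further: compound exposure lasted 48 h before reading; nearly all actives have a fitted effect of over 60% in size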
# Procedure, shortened: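 Mammalian cytotoxicity surrogate: Chinese hamster ovary cells exposed to compound for 48 h at 37 °C. Cellular ATP then measured with ATPlite reagent, 20 min incubation.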
# [11] = target: Fructose-bisphosphate aldolase (Giardia intestinalis (strain ATCC 50803 / WB clone C6)) (UniProt A8B2U2); experiment: qHTS Assay for Inhibitors of Fructose-1,6-bisphosphate Aldolase from Giardia Lamblia: Primary screen confirmation (AID 2787); settings: purified Giardia aldolase enzyme activity; series mostly up to 57.5 µM;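 further: aldolase product measured through coupled diaphorase step turning resazurin into fluorescent resorufin; nearly all actives have a fitted effect of over 45% in size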
# Sequence of Fructose-bisphosphate aldolase (Giardia intestinalis (strain ATCC 50803 / WB clone C6)) (A8B2U2 whole entry, looked up): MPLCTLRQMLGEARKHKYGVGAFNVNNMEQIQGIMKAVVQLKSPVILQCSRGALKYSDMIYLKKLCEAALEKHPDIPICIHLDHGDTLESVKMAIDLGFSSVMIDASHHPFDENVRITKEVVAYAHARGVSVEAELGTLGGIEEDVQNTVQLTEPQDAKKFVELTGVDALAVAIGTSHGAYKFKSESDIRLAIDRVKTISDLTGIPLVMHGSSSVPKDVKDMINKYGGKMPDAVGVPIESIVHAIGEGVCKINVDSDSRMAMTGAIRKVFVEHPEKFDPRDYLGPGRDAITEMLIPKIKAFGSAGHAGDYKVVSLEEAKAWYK
# Procedure, shortened: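 Confirmation of primary hits by qHTS up to 57.5 uM final compound. Enzyme at 40 nM with 30 uM ZnCl2, 10 min RT pre-incubation, then substrate/coupling/resorufin-forming detection mix for 20 min before fluorescence read at 525/598 nm.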
# [12] = target: Fructose-bisphosphate aldolase A (Oryctolagus cuniculus) (UniProt P00883); experiment: qHTS Assay for Inhibitors of Fructose-1,6-bisphosphate Aldolase from Giardia Lamblia: Rabbit FBPA Selectivity (AID 2794); settings: Rabbit muscle FBPA enzyme inhibition, selectivity counter-screen; series mostly up to 57.5 µM; further: nearly all actives have a fitted effect of over 60% in size
# Procedure, shortened: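 AmpLite Red readout, ex/em 525/598 nm. Rabbit FBPA, GAP-linked coupling enzymes; 10 min cpd preincubation, then 20 min after substrate, both RT. Concentration-response up to 57.5 uM final.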
# [13] = qHTS Assay for Inhibitors of Fructose-1,6-bisphosphate Aldolase from Giardia Lamblia: Coupling assay counterscreen confirmation (AID 2795); settings: GAPDH coupling enzyme counterscreen, biochemical; series mostly up to 57.5 µM; further: nearly all actives have a fitted effect of over 55% in size
# Procedure, shortened: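 Primary-screen hits were tested against the coupling system alone (GAPDH-based, glyceraldehyde-3-phosphate), without aldolase. Compounds at up to 57.5 uM final were preincubated 10 min at RT with coupling enzymes, then substrate/detection mix (AmpLite Red) was added for 20 min at RT; fluorescence read at 525/598 nm.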
# [14] = target: Catechol O-methyltransferase (Homo sapiens) (UniProt P21964); experiment: Confirmatory Screen for Target Class Profiling of Small Molecule Inhibitors of Methyltransferases (AID 1745852; calls by dose curve; further: potency means the concentration at half of the fitted maximal effect); settings: MTase-Glo luminescence, SAH detection, recombinant enzyme; measured here: COMT max response; stronger effect = lower value
# [15] = target: Guanidinoacetate N-methyltransferase (Homo sapiens) (UniProt Q14353); experiment: as above; settings: MTase-Glo luminescence, SAH detection, recombinant enzyme; activity change, negative = inhibition: at 57.3 µM (top of the series) unless noted; series mostly up to 57.3 µM
# [16] = target: Nicotinamide N-methyltransferase (Homo sapiens) (UniProt P40261); experiment: as above; settings: MTase-Glo luminescence, SAH detection, recombinant enzyme; measured here: NNMT max response; stronger effect = lower value
# [17] = target: Phenylethanolamine N-methyltransferase (Homo sapiens) (UniProt P11086); experiment: as above; settings: MTase-Glo luminescence, SAH detection, recombinant enzyme; measured here: PNMT max response; stronger effect = lower value
# Sequence of Phenylethanolamine N-methyltransferase (Homo sapiens) (P11086 whole entry, looked up): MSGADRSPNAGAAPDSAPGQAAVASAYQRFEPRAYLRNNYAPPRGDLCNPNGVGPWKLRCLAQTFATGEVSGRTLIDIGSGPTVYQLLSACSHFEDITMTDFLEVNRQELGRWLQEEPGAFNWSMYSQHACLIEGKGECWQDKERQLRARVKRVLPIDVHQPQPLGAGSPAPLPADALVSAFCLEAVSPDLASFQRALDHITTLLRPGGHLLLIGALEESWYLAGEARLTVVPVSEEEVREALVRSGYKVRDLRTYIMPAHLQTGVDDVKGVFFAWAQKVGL
# [18] = HepG2 viability counterscreen (readout 2: ATP content) against the NCATS DSHEA and TCM libraries (AID 1794840); settings: ATP content luminescence; series mostly up to 27.3 µM;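 further: HepG2 cells exposed to substances for about 24 h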
# Procedure, shortened: (§1)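 Readout 1: cellular protease activity, GF-AFC substrate (25 uM final, 30 min, fluorescence 380/510 nm). Readout 2: ATP content by CellTiter-Glo luminescence after 30 min at RT. Both follow ~24 h exposure of HepG2 cells (1,000/well) to substances.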
# [19] = HepG2 viability counterscreen (readout 1: protease activity) against the NCATS DSHEA and TCM libraries (AID 1794841); settings: qHTS concentration series; series mostly up to 27.3 µM;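 further: cells exposed to compounds for about 24 h before the protease read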
# Procedure, shortened: as §1
# [20] = target: Cytochrome P450 3A4 (Homo sapiens) (UniProt P08684); experiment: qHTS for inhibitors of CYP3A4 against the NCATS DSHEA and TCM libraries (AID 1919971); settings: recombinant CYP3A4 enzyme activity, luminescence qHTS; series mostly up to 34.1 µM;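 further: inhibition lowers luminescence from luciferin made by CYP3A4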
# Procedure, shortened: (§2)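 Luminescent P450-Glo format: compounds preincubated 15 min with enzyme and luciferin substrate, reaction run 30-45 min after NADPH regeneration solution. Intraplate controls: ketoconazole for CYP3A4 and CYP2C19, sulfaphenazole for CYP2C9.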
# [21] = target: Cytochrome P450 2D6 (Homo sapiens) (UniProt P10635); experiment: qHTS for inhibitors of CYP2D6 against the NCATS DSHEA and TCM libraries (AID 1919972); settings: CYP2D6 enzymatic inhibition, luminescence qHTS; series mostly up to 34.1 µM
# Sequence of Cytochrome P450 2D6 (Homo sapiens) (P10635 whole entry, looked up): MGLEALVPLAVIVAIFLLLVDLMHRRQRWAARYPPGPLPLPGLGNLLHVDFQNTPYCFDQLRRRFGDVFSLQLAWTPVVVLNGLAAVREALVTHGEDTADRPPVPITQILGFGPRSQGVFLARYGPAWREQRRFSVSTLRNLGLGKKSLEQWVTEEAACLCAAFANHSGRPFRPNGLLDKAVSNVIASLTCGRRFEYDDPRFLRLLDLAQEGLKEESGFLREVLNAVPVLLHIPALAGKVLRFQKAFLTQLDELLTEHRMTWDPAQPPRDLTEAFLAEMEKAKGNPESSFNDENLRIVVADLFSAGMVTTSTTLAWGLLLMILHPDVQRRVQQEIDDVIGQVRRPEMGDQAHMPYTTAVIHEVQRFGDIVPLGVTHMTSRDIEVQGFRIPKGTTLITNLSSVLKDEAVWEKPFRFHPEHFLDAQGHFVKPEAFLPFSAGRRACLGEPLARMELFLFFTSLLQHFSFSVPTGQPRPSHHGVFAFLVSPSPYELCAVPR
# Procedure, shortened: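 Luminescent P450-Glo read-out of CYP2D6 turnover of a luciferin substrate after NADPH-driven reaction of 30-45 min at room temperature. Compounds were first preincubated 15 min with enzyme at titrated concentrations; quinidine was the intraplate control.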
# [22] = target: Cytochrome P450 2C9 (Homo sapiens) (UniProt P11712); experiment: qHTS for inhibitors of CYP2C9 against the NCATS DSHEA and TCM libraries (AID 1919973); settings: recombinant CYP2C9 enzyme activity, luminescence; series mostly up to 34.1 µM;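 further: luminogenic pro-luciferin CYP2C9 substrate turned into luciferin with NADPH regeneration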
# Sequence of Cytochrome P450 2C9 (Homo sapiens) (P11712 whole entry, looked up): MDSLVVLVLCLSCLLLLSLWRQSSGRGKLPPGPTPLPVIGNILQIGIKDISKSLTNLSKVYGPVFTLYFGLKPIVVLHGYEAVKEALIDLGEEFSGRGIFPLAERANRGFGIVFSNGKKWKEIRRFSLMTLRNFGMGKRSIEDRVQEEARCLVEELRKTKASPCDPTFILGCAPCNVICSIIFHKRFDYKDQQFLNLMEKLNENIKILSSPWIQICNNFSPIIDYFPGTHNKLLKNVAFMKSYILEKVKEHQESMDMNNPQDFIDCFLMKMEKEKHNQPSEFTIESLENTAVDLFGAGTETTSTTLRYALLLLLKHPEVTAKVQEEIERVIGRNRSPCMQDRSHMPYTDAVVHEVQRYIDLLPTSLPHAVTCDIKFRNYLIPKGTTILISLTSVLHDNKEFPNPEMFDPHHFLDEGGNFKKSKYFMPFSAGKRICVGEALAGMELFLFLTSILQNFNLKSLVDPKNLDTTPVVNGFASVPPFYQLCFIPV
# Procedure, shortened: as §2
# [23] = KB-3-1 P-gp reporter qHTS against the NCATS DSHEA and TCM libraries (AID 1919975); settings: KB-3-1 parental cells, CellTiter-Glo luminescence viability, 72 h; series mostly up to 26.1 µM
# Procedure, shortened: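 Cell viability by CellTiter-Glo luminescence following ~72 h compound exposure (concentration-response). Uses parental, non-P-gp-overexpressing KB-3-1 line, 500 cells/well in DMEM/10% FBS, attached ~4 h before dosing.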
# [24] = target: Cytochrome P450 1A2 (Homo sapiens) (UniProt P05177); experiment: qHTS for inhibitors of CYPIA2 against the NCATS DSHEA and TCM libraries (AID 1919976); settings: recombinant CYP1A2 enzyme activity, luminescence; series mostly up to 37 µM;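 further: light from luciferin formed by CYP1A2 from a pro-luciferin substrate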
# Sequence of Cytochrome P450 1A2 (Homo sapiens) (P05177 whole entry, looked up): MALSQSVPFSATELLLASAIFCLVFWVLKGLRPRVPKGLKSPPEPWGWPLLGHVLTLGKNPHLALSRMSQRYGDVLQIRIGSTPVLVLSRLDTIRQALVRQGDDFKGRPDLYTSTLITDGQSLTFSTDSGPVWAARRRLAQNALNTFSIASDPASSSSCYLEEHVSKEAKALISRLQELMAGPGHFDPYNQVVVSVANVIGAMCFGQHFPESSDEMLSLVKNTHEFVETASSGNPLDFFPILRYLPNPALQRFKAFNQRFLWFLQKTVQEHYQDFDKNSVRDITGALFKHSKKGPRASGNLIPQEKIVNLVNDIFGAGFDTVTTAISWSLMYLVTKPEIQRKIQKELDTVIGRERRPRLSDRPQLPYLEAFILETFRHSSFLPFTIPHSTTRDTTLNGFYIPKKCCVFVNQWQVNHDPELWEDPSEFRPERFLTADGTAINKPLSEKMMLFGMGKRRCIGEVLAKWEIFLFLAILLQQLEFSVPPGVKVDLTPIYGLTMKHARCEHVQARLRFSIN
# Procedure, shortened: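 Human CYP1A2 with pro-luciferin substrate (typically 100 mM KPO4), 15 min preincubation with compound, then 1x NADPH regeneration for 30-45 min at room temperature in the dark. Luciferin quantified by luciferase luminescence; furafylline intraplate control.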
# [25] = qHTS Counterscreen for compound interference against the NCATS DSHEA and TCM libraries (AID 1919978); settings: firefly luciferase detection reagent interference, luminescence;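 further: compounds preincubated with 1 µM D-luciferin or buffer before detection reagent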
# Procedure, shortened: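 With 1 uM D-luciferin or phosphate buffer only, compounds at final 19.5 nM–39.8 uM were incubated for 15 min at room temperature. Luciferase detection reagent was then added, and luminescence was measured after a further 30 min at room temperature.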
# [26] = Dual reporter qHTS for agonist of Pregnane X Receptor (hPXR) against the NCATS DSHEA and TCM libraries: Fluorescence readout (AID 1920058); settings: PXR dual reporter cells; series mostly up to 40 µM
# Procedure, shortened: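 hPXR-Luc HepG2 cells, 2000/well in charcoal-stripped serum, attached 5 h, dosed for ~24 h at 37 °C. Fluorescence read is CellTiter-Fluor viability (Ex/Em 405/540 nm); rifampicin positive, tetraoctyl ammonium bromide (92 µM) cytotoxicity controls.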
# [27] = target: Nuclear receptor subfamily 1 group I member 2 (Homo sapiens) (UniProt O75469); experiment: Dual reporter qHTS for agonist of Pregnane X Receptor (hPXR) against the NCATS DSHEA and TCM libraries: Luminescence readout (AID 1920059); settings: hPXR dual reporter cells, luciferase luminescence agonist; series mostly up to 40 µM
# Sequence of Nuclear receptor subfamily 1 group I member 2 (Homo sapiens) (O75469 whole entry, looked up): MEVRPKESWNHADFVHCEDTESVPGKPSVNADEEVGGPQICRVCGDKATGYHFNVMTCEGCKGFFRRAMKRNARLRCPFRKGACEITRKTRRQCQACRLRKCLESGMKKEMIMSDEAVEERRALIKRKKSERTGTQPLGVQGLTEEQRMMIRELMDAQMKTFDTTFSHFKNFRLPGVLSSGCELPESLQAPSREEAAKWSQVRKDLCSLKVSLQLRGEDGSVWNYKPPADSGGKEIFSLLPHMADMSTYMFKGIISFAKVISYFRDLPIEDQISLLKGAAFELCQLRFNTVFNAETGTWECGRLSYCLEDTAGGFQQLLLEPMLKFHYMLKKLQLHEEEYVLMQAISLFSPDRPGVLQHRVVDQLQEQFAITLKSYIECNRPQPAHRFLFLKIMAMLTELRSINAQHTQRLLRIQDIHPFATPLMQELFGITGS
# Procedure, shortened: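 Luminescent PXR reporter read (ONE-Glo) after a CellTiter-Fluor viability read, following 24 h, 37C treatment of HepG2 cells stably carrying hPXR-Luc.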
smiles,measurement,setting,value
NS(=O)(=O)c1ccc(N=Nc2c[nH]c(=O)c(O)c2)cc1,Potency,[1],> 9.22 µM (inactive)
same,"activity change, negative = inhibition",[2],-17.1% [at 11.4 µM] (inactive)
same,Potency,[3],inactive
same,Potency,[4],18.3 µM (active)
CC(NC(=O)Nc1ccc(O)cc1)(C(F)(F)F)C(F)(F)F,activation,[5],8.6% (inactive)
COc1c(O)cc2oc(-c3ccc(O)c(O)c3)cc(=O)c2c1O,outcome,[6],inactive
same,outcome,[7],inactive
same,Potency,[8],6.31 µM (active)
same,outcome,[9],inactive
CCCc1nc2ccccc2c(=O)n1/N=C/c1ccc(O)c(O)c1,outcome,[10],inactive
same,outcome,[11],inactive
same,outcome,[12],inactive
same,outcome,[13],inactive
O=C(NCCc1ccccc1)c1ccc2c(=O)[nH]c3c(C(=O)NCC4CCCO4)sc(=S)n3c2c1 (configuration not stated),activity,[14],-68.6%
same,Potency,[15],24.1 µM (active)
same,activity,[16],-55.9%
same,activity,[17],-66.7%
O=C(/C=C/c1ccc(O)c(O)c1)O[C@@H]1C[C@](O)(C(=O)O)C[C@@H](O)[C@H]1O,outcome,[18],inactive
same,outcome,[19],inactive
same,Potency,[20],inactive
same,Potency,[21],inactive
same,Potency,[22],inactive
same,outcome,[23],inactive
same,Potency,[24],inactive
same,max response,[25],0.087% (inactive)
same,outcome,[26],inactive
same,Potency,[27],inactive
